# Results from PubChem BioAssay (NCATS).
# Several values for one entry are separate records, joined by “and”; a condition that tells them apart may be missing. Equal entries are not always repeated. Results filed as inconclusive are left out. A call without a number means that no potency is given here. Activity calls are given as the source filed them. Unless noted, calls come from the whole dose curve.
# Columns and labels:
# [1] = Confirmatory qHTS to identify inhibitors of SARS-CoV-2 cell entry (AID 1645844); note: nearly all actives have a fitted effect of over 45% in size; note: potency is the fitted concentration of half-maximal effect
# In short: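 HEK293-ACE2 cells (Expi293F stably expressing human ACE2) were pretreated with compounds for 1 hr at 37C, then infected with MLV-based particles carrying Wuhan-Hu-1 spike (C-terminal 19-aa truncation). Luciferase luminescence read after 48 hr; normalized to spike PP (100%) and bald PP (0%).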
# [2] = Cytotoxicity counterscreen for inhibitors of SARS-CoV-2 cell entry (AID 1645845); note: nearly all actives have a fitted effect of over 50% in size
# In short: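 Expi293F/hACE2 cells seeded overnight; cpd pin-transferred in DMSO, 1 h preincubation, + media, 48 h 37 C 5% CO2; ATPLite 1step luminescence; normalized to cells and no cells.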
# [3] = target: Cytochrome P450 2D6 (Homo sapiens) (UniProt P10635); experiment: Cytochrome P450 family 2 subfamily D member 6 (CYP2D6) small molecule antagonists: luciferase biochemical (cell-free) qHTS assay (AID 1645840; active = well fitted curve in the direction sought with a large enough effect in the repeat runs; an effect the other way counts as inactive or inconclusive; note: nearly all actives have a fitted effect of over 55% in size)
# In short: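 P450-Glo luminescent screen: recombinant CYP2D6 enzyme–proluciferin substrate mix preincubated with compound 10 min at room temperature, then NADPH regeneration added for 1 h at room temperature. Detection reagent added for 20 min; luciferin light read as relative luminescence units.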
# [4] = target: Cytochrome P450 2C9 (Homo sapiens) (UniProt P11712); experiment: Cytochrome P450 family 2 subfamily C member 9 (CYP2C9) small molecule antagonists: luciferase biochemical (cell-free) qHTS assay (AID 1645842; active = well fitted curve in the direction sought with a large enough effect in the repeat runs; an effect the other way counts as inactive or inconclusive; note: nearly all actives have a fitted effect of over 55% in size; note: potency is the fitted concentration of half-maximal effect)
# In short: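 Luminescence, after 20 min with luciferin detection reagent, reflected CYP2C9 turnover during a 1 h NADPH-driven reaction at 37C. Enzyme-substrate mix contained 0.4% bovine serum albumin and was preincubated with compound 10 min at room temperature.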
# [5] = Primary qHTS to identify inhibitors of SARS-CoV-2 cell entry (AID 1645846); conditions: activity change, negative = inhibition: at 57.1 µM (top of the series) unless noted; note: nearly all actives have a fitted effect of over 45% in size; note: potency is the fitted concentration of half-maximal effect
# In short: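 Inhibition of spike-mediated entry was scored in human ACE2-transfected Expi293F cells. Particles were MLV-pseudotyped with Wuhan-Hu-1 S carrying a 19-aa C-terminal deletion; signal was luciferase after two days, scaled between spike PP and fusion-protein-free PP.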
# [6] = Primary qHTS for inhibitors of nuclear receptor binding SET domain protein 2 (NSD2) in an isogenic RCH-ACV NSD2 p.E1099K mutant (9B) (AID 1645876; active = well fitted curve in the direction sought with a large enough effect; an effect the other way counts as inactive or inconclusive; note: nearly all actives have a fitted effect of over 70% in size)
# [7] = Primary qHTS for inhibitors of nuclear receptor binding SET domain protein 2 (NSD2) in an RCH-ACV wild type WT cells (2C) (AID 1645877; active = well fitted curve in the direction sought with a large enough effect; an effect the other way counts as inactive or inconclusive; note: nearly all actives have a fitted effect of over 70% in size)
# [8] = A High-Content qHTS Against Drug Library for the Identification of Small Molecules that Inhibit DYT1 Early Onset Primary Dystonia-Associated Cell Pathology (AID 1645839)
# In short: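 Readout: %pathology, the punctate EGFP-TorsinA distribution from imaging, as the primary channel and cell count as the toxicity counterscreen. HEK293 Flp-In cells expressing delE TorsinA were induced with tetracycline and treated with compound for 48 h.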
# [9] = VSVG counterscreen qHTS to identify inhibitors of SARS-CoV-2 cell entry (AID 1645847); note: nearly all actives have a fitted effect of over 65% in size; note: potency is the fitted concentration of half-maximal effect
# In short: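 Luminescence from a luciferase reporter, normalised to bald particle and VSV-G pseudotyped particle wells, is the read-out. Cells are HEK293 expressing human ACE2, exposed to compound 1 h before a 48 h particle infection at 37 °C.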
# Cytochrome P450 2D6 (Homo sapiens), sequence (P10635 whole entry, looked up): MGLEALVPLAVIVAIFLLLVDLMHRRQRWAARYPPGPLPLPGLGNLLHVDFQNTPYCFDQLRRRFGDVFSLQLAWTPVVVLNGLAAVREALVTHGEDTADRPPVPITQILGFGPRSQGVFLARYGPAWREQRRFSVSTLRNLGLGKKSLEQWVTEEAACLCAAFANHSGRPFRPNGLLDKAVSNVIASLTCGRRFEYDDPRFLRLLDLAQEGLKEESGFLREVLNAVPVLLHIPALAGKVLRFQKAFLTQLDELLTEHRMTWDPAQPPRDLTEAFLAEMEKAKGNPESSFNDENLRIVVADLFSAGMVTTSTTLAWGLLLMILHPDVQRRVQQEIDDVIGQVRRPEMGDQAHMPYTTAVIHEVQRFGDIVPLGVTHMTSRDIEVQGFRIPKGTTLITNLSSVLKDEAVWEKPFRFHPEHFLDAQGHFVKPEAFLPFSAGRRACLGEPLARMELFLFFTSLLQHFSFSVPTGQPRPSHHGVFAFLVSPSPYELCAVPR
# Cytochrome P450 2C9 (Homo sapiens), sequence (P11712 whole entry, looked up): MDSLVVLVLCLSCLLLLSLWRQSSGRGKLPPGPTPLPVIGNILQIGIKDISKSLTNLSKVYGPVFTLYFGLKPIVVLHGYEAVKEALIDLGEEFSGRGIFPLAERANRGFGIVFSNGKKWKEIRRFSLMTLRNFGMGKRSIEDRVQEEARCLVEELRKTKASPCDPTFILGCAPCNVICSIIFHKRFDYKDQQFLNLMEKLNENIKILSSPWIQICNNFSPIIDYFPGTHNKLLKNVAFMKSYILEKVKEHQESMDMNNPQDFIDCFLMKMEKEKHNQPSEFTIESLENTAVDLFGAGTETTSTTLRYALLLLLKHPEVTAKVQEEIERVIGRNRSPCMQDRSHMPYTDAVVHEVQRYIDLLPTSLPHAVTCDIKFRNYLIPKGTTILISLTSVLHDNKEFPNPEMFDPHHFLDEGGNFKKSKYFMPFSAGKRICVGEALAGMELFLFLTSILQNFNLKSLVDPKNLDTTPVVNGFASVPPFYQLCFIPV
structure (smiles),measurement,setting,value
CNCCC=C1c2ccccc2CCc2ccccc21,Potency,[1],21.5 µM (active)
same,Potency,[2],inactive
Clc1ccc(C(c2ccc(Cl)cc2)C(Cl)(Cl)Cl)cc1,Potency,[3],inactive
same,Potency,[4],2.19 µM (active)
same,Potency,[2],inactive
same,"activity change, negative = inhibition",[5],2.18%
same,Potency,[6],inactive
same,Potency,[7],inactive
CC(C)(C)c1ccc(O)cc1,outcome,[8],inactive
same,"activity change, negative = inhibition",[5],-17.1%
Clc1cccc(SC2CCNCC2)n1,outcome,[8],inactive
same,Potency,[6],inactive
same,Potency,[7],inactive
O=C1CN(/N=C/c2ccc([N+](=O)[O-])o2)C(=O)N1,Potency,[1],21.5 µM (active)
same,Potency,[9],1.92 µM (active)
C=CCC1(C(C)CC)C(=O)NC(=O)NC1=O (configuration not stated),outcome,[8],inactive
same,Potency,[2],inactive
same,"activity change, negative = inhibition",[5],-17.9%
same,Potency,[6],inactive
same,Potency,[7],inactive
CCCCCCNC(=O)n1cc(F)c(=O)[nH]c1=O,Potency,[1],8.57 µM (active)
same,Potency,[2],inactive
same,Potency,[9],5.41 µM (active)
O=c1[nH]c(=O)n([C@H]2C[C@H](O)[C@@H](CO)O2)cc1Br,Potency,[2],inactive
COC(=O)CCCCC(CCSS/C(CCO)=C(\C)N(C=O)Cc1cnc(C)nc1N)SC(C)=O (configuration not stated),Potency,[2],inactive
COC(=O)C1=C(C)NC(C)=C(C(=O)OCC(C)=O)C1c1ccccc1[N+](=O)[O-] (configuration not stated),Potency,[1],34.1 µM (active)
same,Potency,[2],inactive
same,Potency,[9],8.57 µM (active)
O=C(O)/C=C\C(=O)O,Potency,[2],inactive
Cc1nc2ccc(CN(C)c3ccc(C(=O)N[C@@H](CCC(=O)O)C(=O)O)s3)cc2c(=O)[nH]1,Potency,[1],0.0271 µM (active)
same,Potency,[2],inactive
same,Potency,[9],0.304 µM (active)
CC[N+](CC)(CCNC(=O)C(=O)NCC[N+](CC)(CC)Cc1ccccc1Cl)Cc1ccccc1Cl,Potency,[2],inactive
COc1cc(NS(=O)(=O)c2ccc(N)cc2)nc(C)n1,Potency,[2],inactive
Cc1ccc(Nc2nccc(N(C)c3ccc4c(C)n(C)nc4c3)n2)cc1S(N)(=O)=O,Potency,[1],21.5 µM (active)
same,Potency,[9],12.1 µM (active)
Cc1cc(NS(=O)(=O)c2ccc(N)cc2)nc(C)n1,Potency,[1],inactive
same,Potency,[2],inactive
same,"activity change, negative = inhibition",[5],-52.4%
same,Potency,[9],inactive
CSCC[C@H](NC(=O)[C@H](Cc1ccc(OS(=O)(=O)O)cc1)NC(=O)[C@@H](N)CC(=O)O)C(=O)NCC(=O)N[C@@H](Cc1c[nH]c2ccccc12)C(=O)N[C@@H](CCSC)C(=O)N[C@@H](CC(=O)O)C(=O)N[C@@H](Cc1ccccc1)C(N)=O,Potency,[2],inactive
C[n+]1c2cc(N)ccc2cc2ccc(N)cc21 (tested in a mixture with another compound),Potency,[1],6.07 µM (active)
same,Potency,[5],7.94 µM (active)
same,Potency,[9],4.29 µM (active)
CCN(CC)C(C)CN1c2ccccc2Sc2ccccc21 (configuration not stated),Potency,[1],0.0383 µM (active)
same,Potency,[2],inactive
same,Potency,[9],0.341 µM (active)
CC[C@H](C)C(=O)O[C@H]1C[C@H](O)C=C2C=C[C@H](C)[C@H](CC[C@@H](O)C[C@@H](O)CC(=O)O)[C@H]21,Potency,[2],inactive
CC(C)OC(=O)OCOP(=O)(CO[C@H](C)Cn1cnc2c(N)ncnc21)OCOC(=O)OC(C)C,Potency,[1],0.0152 µM (active)
same,Potency,[2],inactive
same,Potency,[9],0.0192 µM (active)
Nc1nc2[nH]cc(CCc3ccc(C(=O)N[C@@H](CCC(=O)O)C(=O)O)cc3)c2c(=O)[nH]1,Potency,[1],1.92 µM (active)
same,Potency,[2],inactive
same,Potency,[9],1.71 µM (active)
NCCCNCCSP(=O)(O)O,"activity change, negative = cytotoxicity",[2],-16.9% [at 11.3 µM] (inactive)
CN(c1nccc(=O)[nH]1)C1CCN(c2nc3ccccc3n2Cc2ccc(F)cc2)CC1,Potency,[2],inactive
CO/N=C(/C(=O)N[C@@H]1C(=O)N2C(C(=O)[O-])=C(C[n+]3ccn4ncccc43)CS[C@H]12)c1nsc(N)n1,Potency,[2],inactive
O=C(NC(Cc1cc(=O)[nH]c2ccccc12)C(=O)O)c1ccc(Cl)cc1 (configuration not stated),Potency,[2],inactive
CCOC(=O)NNc1ccc(N(CC)CC(C)O)nn1 (configuration not stated),Potency,[2],inactive
CC(C)=CCC/C(C)=C/CC/C(C)=C/CCC(=O)OC/C=C(\C)CCC=C(C)C,Potency,[1],9.61 µM (active)
same,Potency,[2],inactive
same,Potency,[9],1.08 µM (active)
Nc1ccn([C@@H]2O[C@H](CO)[C@@H](O)C2O)c(=O)n1 (some centres not stated),Potency,[1],4.29 µM (active)
same,Potency,[2],inactive
same,Potency,[9],4.82 µM (active)
CCCCCCCCCCCCCCCCCC(=O)O,Potency,[3],inactive
same,Potency,[4],inactive
same,"activity change, negative = inhibition",[5],-6.11%
Cn1c(=O)c2[nH]c(Br)nc2n(C)c1=O,Potency,[2],inactive
O=C(O)CCCCC(=O)O,Potency,[2],inactive
same,Potency,[5],inactive
O=S(=O)(O)c1ccc2nc(-c3ccccc3)[nH]c2c1,Potency,[2],inactive
same,Potency,[5],inactive
N#CSCC(=O)O,Potency,[2],inactive
same,Potency,[5],inactive
CC(C)NCC(O)c1ccc(NS(C)(=O)=O)cc1 (configuration not stated),Potency,[2],inactive
same,"activity change, negative = inhibition",[5],-13.1% and -25%
CC(C)(Oc1ccc(Cl)cc1)C(=O)OCCCOC(=O)C(C)(C)Oc1ccc(Cl)cc1,Potency,[2],inactive
same,"activity change, negative = inhibition",[5],-28.5%
OCc1ccc(Cl)cc1Cl,Potency,[2],inactive
same,Potency,[5],inactive
c1ccc2sc(SSc3nc4ccccc4s3)nc2c1,Potency,[2],inactive
same,Potency,[5],inactive
CCCCCCCCCCCCCCCCCC(=O)OCC(O)CO (configuration not stated),Potency,[2],inactive
same,Potency,[5],inactive
C[C@@H]1O[C@@H]1P(=O)(O)O,Potency,[2],inactive
same,"activity change, negative = inhibition",[5],1.53% [at 27.1 µM]
